The text below walks through data of PubChem BioAssay (NCATS).

Unmarked numbers belong to inactive results. Records with an inconclusive call do not appear. Calls of active or inactive are those of the source. Unless noted, the call rests on the fitted dose curve; in most records, active means well fitted curve in the direction sought with a large enough effect; inconclusive means small, poorly fitted or top-dose-only effect, or another doubt; inactive means no such curve, though single readings can be large; an effect the other way counts as inactive or inconclusive.

Muscarinic acetylcholine receptor M1 (Rattus norvegicus), sequence (P08482 whole entry, looked up): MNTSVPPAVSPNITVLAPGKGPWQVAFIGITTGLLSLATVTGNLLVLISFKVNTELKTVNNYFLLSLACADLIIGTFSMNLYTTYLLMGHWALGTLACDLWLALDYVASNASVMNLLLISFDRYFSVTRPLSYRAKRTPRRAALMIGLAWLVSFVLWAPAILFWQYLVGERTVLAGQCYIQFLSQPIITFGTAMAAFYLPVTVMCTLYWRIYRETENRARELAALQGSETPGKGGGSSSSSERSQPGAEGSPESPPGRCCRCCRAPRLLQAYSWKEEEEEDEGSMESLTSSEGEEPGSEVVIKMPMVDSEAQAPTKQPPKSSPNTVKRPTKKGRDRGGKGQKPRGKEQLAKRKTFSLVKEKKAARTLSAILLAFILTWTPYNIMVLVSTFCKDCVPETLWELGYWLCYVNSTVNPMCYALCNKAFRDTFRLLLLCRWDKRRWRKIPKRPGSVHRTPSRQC
Pyruvate kinase PKM (Homo sapiens), sequence (P14618 whole entry, looked up): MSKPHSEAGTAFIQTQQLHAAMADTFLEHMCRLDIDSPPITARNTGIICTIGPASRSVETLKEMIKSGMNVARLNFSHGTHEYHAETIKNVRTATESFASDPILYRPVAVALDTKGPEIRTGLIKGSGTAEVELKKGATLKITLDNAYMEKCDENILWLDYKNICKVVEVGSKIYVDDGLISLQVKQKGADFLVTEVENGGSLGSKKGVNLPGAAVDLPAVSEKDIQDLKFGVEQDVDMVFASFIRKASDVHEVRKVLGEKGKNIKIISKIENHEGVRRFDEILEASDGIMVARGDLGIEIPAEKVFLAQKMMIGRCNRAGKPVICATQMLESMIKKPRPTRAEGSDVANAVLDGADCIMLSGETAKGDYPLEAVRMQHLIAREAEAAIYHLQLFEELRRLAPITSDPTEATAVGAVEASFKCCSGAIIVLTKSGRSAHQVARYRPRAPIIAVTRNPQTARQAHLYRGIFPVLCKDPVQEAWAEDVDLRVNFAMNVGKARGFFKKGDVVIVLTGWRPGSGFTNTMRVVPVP
Alpha-galactosidase A (Homo sapiens), sequence (P06280 whole entry, looked up): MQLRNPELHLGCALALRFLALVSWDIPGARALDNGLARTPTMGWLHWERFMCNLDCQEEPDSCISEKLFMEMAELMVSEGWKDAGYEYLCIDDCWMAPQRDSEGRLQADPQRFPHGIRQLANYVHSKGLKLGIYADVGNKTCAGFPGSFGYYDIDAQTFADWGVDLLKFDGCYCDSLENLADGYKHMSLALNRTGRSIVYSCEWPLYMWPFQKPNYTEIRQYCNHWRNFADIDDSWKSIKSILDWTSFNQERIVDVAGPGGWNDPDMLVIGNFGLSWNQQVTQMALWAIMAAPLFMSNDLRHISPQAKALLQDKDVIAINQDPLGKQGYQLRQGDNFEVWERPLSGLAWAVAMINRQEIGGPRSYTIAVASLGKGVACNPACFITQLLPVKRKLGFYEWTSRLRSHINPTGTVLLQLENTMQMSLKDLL

Tested on in the first assay: not listed separately
The assay can be described thus: qHTS Assay for Identification of Small Molecule Agonists for Hypoxia Response Element Signaling Pathway (AID 914; active means well fitted activation curve with a large enough effect in the signal ratio, with a control signal flat, not every such curve was filed as active; the % refers to the signal ratio; further: potency means the concentration at half of the fitted maximal effect; on activation: % of control where 0% means no effect). To be noted: ME-180 (cervical carcinoma) HRE-bla reporter, beta-lactamase ratio, CoCl2, 17 h; activation: stronger effect = higher value. The procedure, abridged: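 Read-out: CCF4 FRET ratio of 460nm to 530nm emission (excitation 405nm) after 2.5 hours at room temperature, taken from HRE-bla ME-180 cells that had been exposed to compound and EC50 CoCl2 for 17 hours.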
Turning to `CCOC(=O)c1c(-c2cccs2)csc1NC(=O)c1ccncc1`, the Potency is 6.31 µM (active).

Take `Cc1cc(-c2cc(-c3ccc(Cl)cc3)nc(N)c2C#N)co1`: the Potency was 7.94 µM (active).

Regarding `C=CCn1c(=S)[nH]c2nc3c(cc2c1=O)COC(C)(C)C3`, the activation is -5.87%.

`OC1(C2(O)CC(c3ccccc3)ON2)CCCCC1` (configuration not stated): the activation was -4.48%.

As to `COCCCNc1nc2c(c(=O)[nH]c(=O)n2C)n1CC(O)COc1ccccc1` (configuration not stated), the activation was -6.56%.

`Cc1cc(C)c(-n2c(O)c(C=NCCN3CCOCC3)c(=O)[nH]c2=O)c(C)c1`: the activation was -6.53%.

For the molecule `COc1ccc(NC(=O)CSC2=C(C#N)C(c3ccco3)C3=C(CCCC3=O)N2)c(OC)c1` (configuration not stated), the activation was -27.4%.

In the case of `O=C(O)C1CC=CCC1C(=O)N1CCN(c2nc(-c3ccccc3)c3ccccc3n2)CC1` (configuration not stated), the Potency was 3.98 µM (active).

With `CCOC(=O)C1/C(=N\O)CC(C)(O)C(C(=O)OCC)C1c1ccc(OC)c(OC)c1` (configuration not stated), the Potency is 0.794 µM (active).

In another assay the target is Muscarinic acetylcholine receptor M1 (Rattus norvegicus) (UniProt P08482). Kind of assay: qHTS Assay for Antagonists of Acetylcholine Muscarinic M1 Receptor: Kinetic Measurement of Intracellular Calcium Response (AID 943).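 Further: Fluo-4 calcium signal as peak divided by basal fluorescence over 4 min; nearly all actives have a fitted effect of over 75% in size.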 The note with it: M1-expressing cells, kinetic intracellular calcium fluorescence; series mostly up to 35.3 µM; activity change, negative = inhibition: at the top concentration. The essentials:
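CHO cells stably expressing rat M1 were loaded with no-wash Fluo-4 dye for 1 h at 37C, pre-incubated 10 min with compound, then challenged with EC80 carbachol (100 nM final); kinetic calcium read 4 min, peak/basal ratio.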
A general note: qHTS replaces the single test concentration by a dilution series.
Turning to `Nc1ncnc2c1ncn2[C@@H]1O[C@@H](CO)[C@H](O)[C@@H]1O`, the “activity change, negative = inhibition” value is -13.2%.

Consider `FC(F)(F)c1cc(CO[C@@H]2CCCN[C@H]2c2ccccc2)cc(C(F)(F)F)c1`, for which the “activity change, negative = inhibition” value was -30.5%.

In the case of `O=C(/C=C\c1ccc(O)cc1)c1ccc(O)cc1O`, the “activity change, negative = inhibition” value was -34.2%.

The next assay deals with Pyruvate kinase (Leishmania mexicana) (UniProt Q27686). Kind of assay: qHTS Validation Assay for Inhibitors of Leishmania Mexicana Pyruvate Kinase (AID 945). Further: potency means the concentration at half of the fitted maximal effect.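 On activity change, negative = inhibition: 0% = DMSO only neutral control wells.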 To be noted: purified L. mexicana pyruvate kinase, enzyme activity, E451W mutant enzyme; series mostly up to 57.5 µM; activity change, negative = inhibition: at the top concentration. The procedure, abridged: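 Substrate mix (0.5 mM PEP, 0.1 mM ADP, 7 mM MgCl2, 50 mM KCl, pH 7.2 imidazole) received compound by pin tool, then 0.2 nM LmPYK E451W. After 1 h at room temperature, PKLight was added and luminescence measured.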
Pyruvate kinase (Leishmania mexicana), sequence (Q27686 2-499 E452W): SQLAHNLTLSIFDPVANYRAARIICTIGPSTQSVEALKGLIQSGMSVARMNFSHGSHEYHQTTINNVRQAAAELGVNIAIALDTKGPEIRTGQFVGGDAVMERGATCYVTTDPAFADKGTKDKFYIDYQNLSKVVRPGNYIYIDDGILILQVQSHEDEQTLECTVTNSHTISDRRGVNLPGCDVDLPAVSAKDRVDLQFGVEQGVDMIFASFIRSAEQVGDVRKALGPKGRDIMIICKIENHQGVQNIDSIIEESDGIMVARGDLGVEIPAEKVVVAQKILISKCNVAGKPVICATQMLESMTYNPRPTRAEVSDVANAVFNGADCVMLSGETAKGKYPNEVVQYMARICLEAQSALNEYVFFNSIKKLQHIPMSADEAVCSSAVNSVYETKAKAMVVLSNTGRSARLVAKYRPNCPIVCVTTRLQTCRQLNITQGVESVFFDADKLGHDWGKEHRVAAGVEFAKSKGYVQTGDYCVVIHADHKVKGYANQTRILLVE
As for `CC[C@]1(O)C[C@H]2CN(CCc3c([nH]c4ccccc34)[C@](C(=O)OC)(c3cc4c(cc3OC)N(C)[C@@H]3[C@](O)(C(=O)OC)[C@H](OC(C)=O)[C@]5(CC)C=CCN6CC[C@]43[C@@H]65)C2)C1`, the “activity change, negative = inhibition” value is -1.36%.

For `Nc1ncnc2c1ncn2[C@@H]1O[C@@H](CO)[C@H](O)[C@@H]1O`, the “activity change, negative = inhibition” value is 9.4%.

Regarding `FC(F)(F)c1cc(CO[C@@H]2CCCN[C@H]2c2ccccc2)cc(C(F)(F)F)c1`, the “activity change, negative = inhibition” value was -6.69%.

For `O=C(/C=C\c1ccc(O)cc1)c1ccc(O)cc1O`, the Potency is 12.6 µM (active).

For the molecule `CN1CCc2cc(O)c(O)cc2[C@H](c2ccccc2)C1`, the “activity change, negative = inhibition” value was -13.3%.

Another assay concerns the target Pyruvate kinase PKM (Homo sapiens) (UniProt P14618). The assay can be described thus: qHTS Assay for Activators of Human Muscle Pyruvate Kinase (AID 954; active means well fitted curve in the direction sought with a large enough effect, not every such curve was filed as active;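 further: 0% = uninhibited enzyme and -100% = no enzyme or full thiadiazolimine inhibition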). To be noted: purified human muscle pyruvate kinase, luciferase-coupled luminescence, 1 h; series mostly up to 57.5 µM; activity change, negative = inhibition: at the top concentration. The procedure, abridged:
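Luminescence from a luciferase ATP-detection/stop reagent reported PKM2 activity. Reactions contained 0.1 nM purified human enzyme, 0.5 mM PEP, 0.1 mM ADP and 7 mM MgCl2 at pH 7.2, run 1 h at RT.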
On to `CC[C@]1(O)C[C@H]2CN(CCc3c([nH]c4ccccc34)[C@](C(=O)OC)(c3cc4c(cc3OC)N(C)[C@@H]3[C@](O)(C(=O)OC)[C@H](OC(C)=O)[C@]5(CC)C=CCN6CC[C@]43[C@@H]65)C2)C1`, for which the “activity change, negative = inhibition” value was 8.53%.

Consider `Nc1ncnc2c1ncn2[C@@H]1O[C@@H](CO)[C@H](O)[C@@H]1O`, for which the “activity change, negative = inhibition” value was -23.3%.

As for `FC(F)(F)c1cc(CO[C@@H]2CCCN[C@H]2c2ccccc2)cc(C(F)(F)F)c1`, the “activity change, negative = inhibition” value is -6.75%.

Consider `O=C(/C=C\c1ccc(O)cc1)c1ccc(O)cc1O`, for which the “activity change, negative = inhibition” value was -67.1%.

Take `CN1CCc2cc(O)c(O)cc2[C@H](c2ccccc2)C1`: the “activity change, negative = inhibition” value is -5.53%.

A further assay has as its target Alpha-galactosidase A (Homo sapiens) (UniProt P06280). The assay can be described thus: Counterscreen for Glucocerebrosidase Inhibitors: qHTS Assay for Human alpha-Galactosidase at pH 4.5 (AID 992). Further: 0% is about no effect. The note with it: purified enzyme, fluorogenic substrate; series mostly up to 76.9 µM; activity change, negative = inhibition: at the top concentration. The procedure, abridged:
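Enzyme at 2 nM final was combined with compound (0.7 nM to 77 uM) and 80 uM 4-methylumbelliferyl alpha-D-galactopyranoside in 50 mM citric acid, 0.005% Tween-20, pH 4.5. After 20 min at room temperature, fluorescence was read (Ex 365/Em 440 nm); AC50 came from Hill fits.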
A general note: A counterscreen serves to expose hits that act by an unwanted route or on another target.
On to `CC[C@]1(O)C[C@H]2CN(CCc3c([nH]c4ccccc34)[C@](C(=O)OC)(c3cc4c(cc3OC)N(C)[C@@H]3[C@](O)(C(=O)OC)[C@H](OC(C)=O)[C@]5(CC)C=CCN6CC[C@]43[C@@H]65)C2)C1`, for which the “activity change, negative = inhibition” value is -4.61%.

With `Nc1ncnc2c1ncn2[C@@H]1O[C@@H](CO)[C@H](O)[C@@H]1O`, the “activity change, negative = inhibition” value is -2.19%.

`FC(F)(F)c1cc(CO[C@@H]2CCCN[C@H]2c2ccccc2)cc(C(F)(F)F)c1`: the “activity change, negative = inhibition” value is -15.6%.

With `O=C(/C=C\c1ccc(O)cc1)c1ccc(O)cc1O`, the “activity change, negative = inhibition” value is -11.7%.

Turning to `CN1CCc2cc(O)c(O)cc2[C@H](c2ccccc2)C1`, the “activity change, negative = inhibition” value is 2.1%.

In the next assay the target is alpha-glucosidase (Oryza sativa, rice) (UniProt Q653V4). Kind of assay: Counterscreen for Glucocerebrosidase Inhibitors: qHTS Assay for Rice alpha-Glucosidase at pH 5.0 (AID 997).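 Further: 0% = full activity with enzyme and -100% = basal without enzyme.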 The note with it: rice alpha-glucosidase enzyme activity; series mostly up to 76.9 µM; activity change, negative = inhibition: at the top concentration. The procedure, abridged: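 Rice alpha-glucosidase (4 nM final) with 400 uM 4-methylumbelliferyl-alpha-D-glucopyranoside in citrate buffer pH 5.0, 20 min at room temperature, stopped at pH 10; fluorescence 365/440 nm, compounds 0.7 nM–77 uM, AC50 from Hill fits.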
As for `CC[C@]1(O)C[C@H]2CN(CCc3c([nH]c4ccccc34)[C@](C(=O)OC)(c3cc4c(cc3OC)N(C)[C@@H]3[C@](O)(C(=O)OC)[C@H](OC(C)=O)[C@]5(CC)C=CCN6CC[C@]43[C@@H]65)C2)C1`, the “activity change, negative = inhibition” value is -4.82%.

Turning to `Nc1ncnc2c1ncn2[C@@H]1O[C@@H](CO)[C@H](O)[C@@H]1O`, the “activity change, negative = inhibition” value is 2.73%.

On to `FC(F)(F)c1cc(CO[C@@H]2CCCN[C@H]2c2ccccc2)cc(C(F)(F)F)c1`, for which the “activity change, negative = inhibition” value was -16.4%.

Regarding `O=C(/C=C\c1ccc(O)cc1)c1ccc(O)cc1O`, the “activity change, negative = inhibition” value is -13.5%.

For `CN1CCc2cc(O)c(O)cc2[C@H](c2ccccc2)C1`, the “activity change, negative = inhibition” value was -0.0643%.
